Measured values: the supplement of paper PMC10849652
The full data set covers some 7,900 targets. This sample favours those with a hit. About 0.6% of all pairs of compound and target were hits. A number with no mark means an inactive call.

Assays:
Assay in all cases: log2 fold change, soluble protein after heating vs DMSO (PISA); higher = thermal stabilisation; K562 cells, 10 uM, 30 min; active = over 0.2 and 3.5 SD of the protein, either way, in both replicates (recomputed)
IRAK-1-4 Inhibitor I = compound: C1COCCN1CCN2C3=CC=CC=C3N=C2NC(=O)C4=CC(=CC=C4)[N+](=O)[O-] [IRAK-1-4 Inhibitor I]
Method in brief: (§1)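 K562 cells at 2×10^6 cells/mL were given 10 μM compound for 30 min. Aliquots then went through 3 min of heating across 48°C-58°C, were pooled, and were extracted in PBS with 0.5% NP-40 at 4°C, and the supernatant after 21,000xg for 90 min was quantified by TMTpro 16plex LC-MS/MS with channel sums equalised. Thermal stability relative to control samples, from duplicates, is given as log2 fold change.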

[1] = compound: CC(=O)c1cnc2ccc(-c3cc(Cl)c(O)c(Cl)c3)nc2c1N[C@H]1CC[C@H](CN(C)C)CC1
Method in brief: as §1

ralimetinib = compound: CC(C)(C)Cn1c(N)nc2ccc(-c3[nH]c(C(C)(C)C)nc3-c3ccc(F)cc3)nc21 [ralimetinib]
Method in brief: as §1

[2] = compound: CC(C)(O)CC(=O)NCCn1ccc2ncnc(Nc3ccc(Oc4cccc(C(F)(F)F)c4)c(Cl)c3)c21
Method in brief: as §1

[3] = compound: CC(C)C1=C2N=C(C=C(N2N=C1)NCC3=CC=CC=C3)NCCCCCCN
Method in brief: as §1

[4] = compound: CC(C)C[C@@H](C=O)NC(=O)[C@H](CC(C)C)NC(=O)[C@H](CC(C)C)NC(=O)OCc1ccccc1
Method in brief: as §1

pinometostat = compound: CC(C)N(C[C@H]1O[C@@H](n2cnc3c(N)ncnc32)[C@H](O)[C@@H]1O)[C@H]1C[C@@H](CCc2nc3cc(C(C)(C)C)ccc3[nH]2)C1 [pinometostat]
Method in brief: as §1

[5] = compound: CC1=C(C(CC(=O)N1)C2=CC=C(C=C2)C(F)(F)F)C(=O)NC3=C(C=C4C(=C3)C=NN4)F
Method in brief: as §1

[6] = compound: CC1=C(C2=C(C=C1)C(=O)C3=CC=CC=C3N2CCCN)C
Method in brief: as §1

[7] = compound: CC1=C(C=C(C=C1)NC(=O)C2=CC(=CC=C2)C(C)(C)C#N)NC3=CC4=C(C=C3)N=CN(C4=O)C
Method in brief: as §1

[8] = compound: CC1=C(C=C(C=C1)NC(=O)C2=CC(=CC=C2)N(C)C)NC(=O)C3=CC=C(C=C3)O
Method in brief: as §1

[9] = compound: CC1=CC=C(C=C1)SC2=C3C=C(SC3=CN=C2)C(=O)N
Method in brief: as §1

[10] = compound: CC1=NC(=CC=C1)C2=C(N=C(N2)C(C)(C)C)C3=CC4=NC=CN=C4C=C3
Method in brief: as §1

Nexturastat A = compound: CCCCN(Cc1ccc(C(=O)NO)cc1)C(=O)Nc1ccccc1 [Nexturastat A]
Method in brief: as §1

vemurafenib = compound: CCCS(=O)(=O)Nc1ccc(F)c(C(=O)c2c[nH]c3ncc(-c4ccc(Cl)cc4)cc23)c1F [vemurafenib]
Method in brief: as §1

[11] = compound: CCCS(=O)(=O)Nc1ccc(F)c(C(=O)c2c[nH]c3ncc(Cl)cc23)c1F
Method in brief: as §1

[12] = compound: CCCc1cc(C)[nH]c(=O)c1CNC(=O)c1cc(-c2ccnc(N3CCN(C)CC3)c2)cc2c1cnn2C(C)C
Method in brief: as §1

givinostat = compound: CCN(CC)Cc1ccc2cc(COC(=O)Nc3ccc(C(=O)NO)cc3)ccc2c1 [givinostat]
Method in brief: as §1

ibrutinib = compound: C=CC(=O)N1CCC[C@@H](n2nc(-c3ccc(Oc4ccccc4)cc3)c3c(N)ncnc32)C1 [ibrutinib]
Method in brief: as §1

barasertib = compound: CCN(CCCOc1ccc2c(Nc3cc(CC(=O)Nc4cccc(F)c4)[nH]n3)ncnc2c1)CCOP(=O)(O)O [barasertib]
Method in brief: as §1

Chain of UniProt Q92828 (Q92828 whole entry, looked up): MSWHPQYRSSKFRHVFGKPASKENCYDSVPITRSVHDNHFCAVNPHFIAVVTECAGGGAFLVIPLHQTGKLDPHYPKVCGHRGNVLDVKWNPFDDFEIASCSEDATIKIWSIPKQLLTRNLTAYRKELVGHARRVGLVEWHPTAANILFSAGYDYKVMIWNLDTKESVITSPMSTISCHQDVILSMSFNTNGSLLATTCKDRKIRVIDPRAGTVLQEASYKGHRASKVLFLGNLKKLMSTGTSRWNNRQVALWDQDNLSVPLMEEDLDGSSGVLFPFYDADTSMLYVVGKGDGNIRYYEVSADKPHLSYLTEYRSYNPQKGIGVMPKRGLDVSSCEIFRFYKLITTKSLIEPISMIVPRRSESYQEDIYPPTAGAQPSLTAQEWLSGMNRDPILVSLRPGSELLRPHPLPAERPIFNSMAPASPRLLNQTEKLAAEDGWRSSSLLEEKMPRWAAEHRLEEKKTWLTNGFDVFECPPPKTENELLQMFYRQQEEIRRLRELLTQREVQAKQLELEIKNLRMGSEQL
Chain of UniProt P24863 (P24863 whole entry, looked up): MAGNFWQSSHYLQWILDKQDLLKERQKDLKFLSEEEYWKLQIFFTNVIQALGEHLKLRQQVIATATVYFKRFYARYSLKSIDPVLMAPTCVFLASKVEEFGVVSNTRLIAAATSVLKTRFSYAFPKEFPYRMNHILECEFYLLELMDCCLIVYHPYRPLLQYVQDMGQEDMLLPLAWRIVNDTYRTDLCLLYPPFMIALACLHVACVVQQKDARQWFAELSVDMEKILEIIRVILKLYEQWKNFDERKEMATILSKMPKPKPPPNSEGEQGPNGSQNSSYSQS
Chain of UniProt Q69YH5 (Q69YH5 whole entry, looked up): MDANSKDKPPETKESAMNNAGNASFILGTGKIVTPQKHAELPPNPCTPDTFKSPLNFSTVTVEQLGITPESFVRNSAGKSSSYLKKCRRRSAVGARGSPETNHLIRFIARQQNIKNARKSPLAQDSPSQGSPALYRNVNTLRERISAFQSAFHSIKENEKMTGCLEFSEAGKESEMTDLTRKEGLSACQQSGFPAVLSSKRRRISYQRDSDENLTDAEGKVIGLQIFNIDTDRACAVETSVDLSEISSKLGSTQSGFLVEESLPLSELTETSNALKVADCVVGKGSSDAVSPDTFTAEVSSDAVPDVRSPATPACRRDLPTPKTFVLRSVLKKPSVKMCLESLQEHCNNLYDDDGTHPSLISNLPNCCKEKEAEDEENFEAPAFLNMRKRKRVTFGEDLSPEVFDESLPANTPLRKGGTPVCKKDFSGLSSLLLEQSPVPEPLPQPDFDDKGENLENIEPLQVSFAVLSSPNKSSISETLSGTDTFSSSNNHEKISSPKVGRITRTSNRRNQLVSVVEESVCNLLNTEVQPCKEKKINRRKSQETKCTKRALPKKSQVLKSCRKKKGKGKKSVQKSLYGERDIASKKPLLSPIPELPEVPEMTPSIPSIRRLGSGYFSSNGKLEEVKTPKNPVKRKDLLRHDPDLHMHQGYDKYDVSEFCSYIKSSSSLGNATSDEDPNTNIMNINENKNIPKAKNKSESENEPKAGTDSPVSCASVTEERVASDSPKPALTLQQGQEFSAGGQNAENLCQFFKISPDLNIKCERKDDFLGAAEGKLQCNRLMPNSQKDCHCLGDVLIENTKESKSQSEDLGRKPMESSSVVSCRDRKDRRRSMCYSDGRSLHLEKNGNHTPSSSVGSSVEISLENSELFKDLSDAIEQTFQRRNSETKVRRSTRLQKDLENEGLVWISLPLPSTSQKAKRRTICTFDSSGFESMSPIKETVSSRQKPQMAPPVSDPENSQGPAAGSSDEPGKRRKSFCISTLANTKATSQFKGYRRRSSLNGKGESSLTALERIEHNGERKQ
Chain of UniProt Q02224 (Q02224 whole entry, looked up): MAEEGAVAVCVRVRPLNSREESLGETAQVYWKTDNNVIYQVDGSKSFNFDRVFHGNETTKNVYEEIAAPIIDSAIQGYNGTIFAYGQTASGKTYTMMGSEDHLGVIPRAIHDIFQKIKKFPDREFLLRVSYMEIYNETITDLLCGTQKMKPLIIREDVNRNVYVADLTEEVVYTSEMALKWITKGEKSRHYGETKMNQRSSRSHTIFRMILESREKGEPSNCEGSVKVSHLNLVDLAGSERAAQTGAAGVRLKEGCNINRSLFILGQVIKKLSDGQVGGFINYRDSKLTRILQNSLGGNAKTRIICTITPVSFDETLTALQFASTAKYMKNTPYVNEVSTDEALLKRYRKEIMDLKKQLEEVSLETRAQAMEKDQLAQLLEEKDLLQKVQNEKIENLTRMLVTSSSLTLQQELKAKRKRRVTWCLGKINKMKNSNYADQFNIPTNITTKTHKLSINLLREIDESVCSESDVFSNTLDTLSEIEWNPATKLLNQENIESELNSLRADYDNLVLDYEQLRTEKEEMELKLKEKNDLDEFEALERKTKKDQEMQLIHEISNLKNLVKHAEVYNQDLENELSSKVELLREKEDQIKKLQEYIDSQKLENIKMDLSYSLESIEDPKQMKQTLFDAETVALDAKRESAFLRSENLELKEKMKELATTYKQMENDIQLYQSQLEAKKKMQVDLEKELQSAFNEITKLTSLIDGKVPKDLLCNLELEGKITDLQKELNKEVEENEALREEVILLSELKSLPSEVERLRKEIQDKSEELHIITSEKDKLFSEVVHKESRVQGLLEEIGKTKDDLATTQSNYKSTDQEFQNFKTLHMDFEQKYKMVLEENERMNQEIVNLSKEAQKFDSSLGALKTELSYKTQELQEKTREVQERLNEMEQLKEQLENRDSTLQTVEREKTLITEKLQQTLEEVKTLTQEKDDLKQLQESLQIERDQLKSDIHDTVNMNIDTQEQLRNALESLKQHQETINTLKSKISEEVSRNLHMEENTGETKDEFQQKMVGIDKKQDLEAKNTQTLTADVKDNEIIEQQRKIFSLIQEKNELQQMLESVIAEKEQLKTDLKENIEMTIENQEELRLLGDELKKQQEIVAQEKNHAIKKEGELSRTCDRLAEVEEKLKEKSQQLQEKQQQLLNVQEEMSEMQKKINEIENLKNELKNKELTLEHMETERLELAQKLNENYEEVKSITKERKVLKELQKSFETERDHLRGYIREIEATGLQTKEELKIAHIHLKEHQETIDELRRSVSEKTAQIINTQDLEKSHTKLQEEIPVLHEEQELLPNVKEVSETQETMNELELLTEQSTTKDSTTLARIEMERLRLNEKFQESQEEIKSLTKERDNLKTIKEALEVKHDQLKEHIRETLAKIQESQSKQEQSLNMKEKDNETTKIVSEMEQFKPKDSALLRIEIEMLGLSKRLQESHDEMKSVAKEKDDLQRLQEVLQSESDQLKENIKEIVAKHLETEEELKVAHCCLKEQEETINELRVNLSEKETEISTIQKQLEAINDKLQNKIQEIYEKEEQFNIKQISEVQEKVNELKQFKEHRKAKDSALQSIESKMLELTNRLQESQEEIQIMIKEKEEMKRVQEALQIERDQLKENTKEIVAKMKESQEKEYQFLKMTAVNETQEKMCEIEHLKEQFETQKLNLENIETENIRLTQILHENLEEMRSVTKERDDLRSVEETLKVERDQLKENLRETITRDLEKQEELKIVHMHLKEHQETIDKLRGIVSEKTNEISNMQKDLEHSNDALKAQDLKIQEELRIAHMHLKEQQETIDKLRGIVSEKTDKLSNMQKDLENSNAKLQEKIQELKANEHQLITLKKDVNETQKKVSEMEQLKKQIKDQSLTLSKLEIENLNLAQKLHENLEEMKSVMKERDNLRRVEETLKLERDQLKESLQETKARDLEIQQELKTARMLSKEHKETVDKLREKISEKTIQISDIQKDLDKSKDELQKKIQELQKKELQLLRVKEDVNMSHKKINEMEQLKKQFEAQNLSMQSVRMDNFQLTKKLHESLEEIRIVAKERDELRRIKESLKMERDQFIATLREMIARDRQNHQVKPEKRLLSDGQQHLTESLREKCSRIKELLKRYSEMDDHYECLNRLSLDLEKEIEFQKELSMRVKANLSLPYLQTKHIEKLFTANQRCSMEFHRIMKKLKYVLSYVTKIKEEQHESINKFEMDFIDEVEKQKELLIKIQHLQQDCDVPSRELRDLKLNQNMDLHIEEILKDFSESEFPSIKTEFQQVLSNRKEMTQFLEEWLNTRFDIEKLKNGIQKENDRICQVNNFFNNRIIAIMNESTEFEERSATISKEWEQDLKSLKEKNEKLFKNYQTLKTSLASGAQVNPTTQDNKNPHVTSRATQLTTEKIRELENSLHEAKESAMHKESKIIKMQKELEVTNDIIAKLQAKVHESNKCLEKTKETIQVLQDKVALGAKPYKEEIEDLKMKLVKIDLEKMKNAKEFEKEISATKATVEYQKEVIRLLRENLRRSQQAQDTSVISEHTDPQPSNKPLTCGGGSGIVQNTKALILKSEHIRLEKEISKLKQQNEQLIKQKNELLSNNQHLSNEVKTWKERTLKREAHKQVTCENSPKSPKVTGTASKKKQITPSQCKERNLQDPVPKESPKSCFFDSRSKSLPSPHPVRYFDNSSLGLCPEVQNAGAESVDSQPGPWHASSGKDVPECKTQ
Chain of UniProt Q16740 (Q16740 whole entry, looked up): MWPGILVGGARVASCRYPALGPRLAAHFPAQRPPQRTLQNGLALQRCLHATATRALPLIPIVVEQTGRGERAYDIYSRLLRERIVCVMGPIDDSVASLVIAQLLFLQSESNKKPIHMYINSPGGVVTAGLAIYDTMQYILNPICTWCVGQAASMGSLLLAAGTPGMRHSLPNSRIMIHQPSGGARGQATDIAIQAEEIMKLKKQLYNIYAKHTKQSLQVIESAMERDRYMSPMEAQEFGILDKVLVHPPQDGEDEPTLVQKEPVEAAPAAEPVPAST
Chain of UniProt P30281 (P30281 whole entry, looked up): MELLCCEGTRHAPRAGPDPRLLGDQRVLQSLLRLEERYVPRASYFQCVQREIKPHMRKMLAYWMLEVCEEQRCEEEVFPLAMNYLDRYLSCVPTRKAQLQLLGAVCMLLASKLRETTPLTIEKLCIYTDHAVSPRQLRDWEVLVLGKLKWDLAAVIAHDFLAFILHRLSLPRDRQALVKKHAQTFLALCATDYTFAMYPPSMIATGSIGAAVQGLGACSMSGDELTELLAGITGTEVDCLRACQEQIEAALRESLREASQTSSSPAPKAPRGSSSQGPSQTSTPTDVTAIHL

| Target | log2 fold change (IRAK-1-4 Inhibitor I) | log2 fold change [1] | log2 fold change (ralimetinib) | log2 fold change [2] | log2 fold change [3] | log2 fold change [4] | log2 fold change (pinometostat) | log2 fold change [5] | log2 fold change [6] | log2 fold change [7] | log2 fold change [8] | log2 fold change [9] | log2 fold change [10] | log2 fold change (Nexturastat A) | log2 fold change (vemurafenib) | log2 fold change [11] | log2 fold change [12] | log2 fold change (givinostat) | log2 fold change (ibrutinib) | log2 fold change (barasertib) |
| --- | --- | --- | --- | --- | --- | --- | --- | --- | --- | --- | --- | --- | --- | --- | --- | --- | --- | --- | --- | --- |
| CDCA2 (UniProt Q69YH5) | 0.023 | 0.011 | 0.081 | -0.138 | -0.009 | 0.188 | -0.008 | -0.018 | -0.003 | -0.134 | 0.033 | -0.047 | -0.299 | 0.638 (active) | -0.009 | -0.043 | -0.027 | 0.382 |  |  |
| C15orf41 (UniProt Q9Y2V0) | 0.105 | 0.062 | 0.004 | -0.103 | -0.17 | 0.11 | 0.027 |  | -0.117 | 0.022 | -0.026 | -0.017 | -0.002 | -0.006 | 0.015 | 0.032 |  | -0.012 |  |  |
| CDK17 isoform 2 (UniProt Q00537) | 0.101 | 0.258 |  | -0.069 | 0.078 |  | 0.037 |  |  | 0.105 |  | 0.061 | -0.051 | 0.172 | -0.098 | -0.085 | 0.042 | 0.003 | 0.003 | 0.055 |
| COPS3 isoform 2 (UniProt Q9UNS2) | 0.098 | -0.191 | -0.214 | -0.097 |  | 0.258 | 0.071 | 0.046 | 0.053 | -0.154 | 0.03 | 0.066 | -0.128 | -0.113 | -0.303 | -0.14 | -0.162 |  | -0.015 | 0.065 |
| CLCN3 (UniProt P51790) | 0.014 | -0.062 | -0.076 | 0.015 | -0.05 | -0.039 | -0.031 | -0.045 | -0.053 | -0.03 | 0.046 | 0.015 | 0.034 | -0.313 (active) | 0.014 | 0.009 | -0.107 | 0.02 |  | 0.053 |
| CCNC (UniProt P24863) | 0.071 | 0.595 (active) | -0.027 | 0.053 | 0.041 | 0.071 | -0.058 |  |  | 0.207 | -0.072 |  | 0.031 | 0.008 | 0.105 |  | -0.086 | 0.011 | -0.082 | -0.024 |
| CLPP (UniProt Q16740) | -0.023 | 0.022 | -0.012 | 0.017 | 0.097 | -0.008 | -0.094 | -0.011 | 0.079 | -0.002 | -0.004 | -0.003 | 0.007 | 0.041 | 0.015 | 0.008 | 0.023 | 0.003 |  | 0.001 |
| CEBPZOS (UniProt A8MTT3) | -0.034 | 0.003 | -0.076 |  | 0.018 | -0.059 | -0.026 | 0.02 | 0 |  | -0.015 | 0.027 | -0.016 |  | 0.065 | 0.132 | -0.069 | -0.029 | -0.095 | 0.059 |
| CLASP2 isoform 3 (UniProt O75122) | -0.047 | -0.297 (active) | 0.009 | -0.056 | -0.036 | 0.046 | 0.018 | 0.023 | 0.046 | -0.032 | -0.01 | 0.013 | 0.012 | -0.006 | 0.089 | 0.061 | 0.029 | 0.013 |  | 0.066 |
| CENPE (UniProt Q02224) | 0.046 | 0.431 | 0.119 |  | 0.211 | 0.11 | -0.002 |  | 0.101 | -0.018 | 0.063 | 0.022 | -0.096 |  | 0.047 | -0.108 |  | 0.285 | -0.184 | -0.1 |
| CLSPN (UniProt Q9HAW4) | 0.028 | -0.04 | -0.033 | 0.038 | -0.062 | 0.124 | -0.018 | 0.009 | -0.541 (active) | -0.048 | 0.003 | -0.025 | -0.035 | 0.006 | 0.041 | 0 | -0.012 | -0.032 |  | 0.006 |
| C5orf30 (UniProt Q96GV9) |  | -0.917 (active) |  | 0.059 |  |  |  |  | -0.284 |  |  | -0.126 |  | -0.186 |  | 0.103 |  |  |  |  |
| CFAP58 (UniProt Q5T655) |  |  | -0.04 |  |  | -0.035 |  |  |  |  | 0.185 | 0.07 |  |  |  | -0.175 | -0.219 |  |  |  |
| CLN5 (UniProt O75503) | 0.023 | -0.03 |  | 0.001 | -0.62 |  | -0.062 | -0.039 | -0.028 | 0.031 |  | 0.058 | 0.068 | 0.012 |  | 0.104 | -0.54 | -0.17 |  | 0.06 |
| CCNDBP1 (UniProt O95273) |  | 0.071 | 0.168 |  | -0.077 | -0.027 |  | 0.166 | -0.166 | -0.104 | 0.027 |  |  |  | -0.074 |  | -0.091 | -0.046 | -0.184 | 0.088 |
| CASK (UniProt O14936) | 0.036 | -0.483 (active) |  |  | 0.177 |  | 0.081 |  |  |  |  |  | -0.091 |  |  |  |  | -0.06 |  |  |
| CLPTM1L (UniProt G5E9Z2) |  | -0.03 |  | -0.556 |  |  |  | 0.106 | -0.201 | 0.122 |  |  |  | -0.466 | 0.055 |  | -0.035 |  |  | -0.076 |
| CARD9 (UniProt Q9H257) | -0.181 | -0.255 | 0.15 |  | 0.071 | 0.178 | 0.202 |  |  |  | -0.15 |  | 0.052 |  |  |  |  | -0.106 |  |  |
| CCND3 (UniProt P30281) |  | 0.078 | -0.076 | 0 | -0.303 | 0.341 |  |  | -0.088 |  | 0.046 | 0.063 |  | -0.004 | -0.077 | -0.028 | -0.062 | 0.021 | -0.063 | 0.079 |
| CORO2A (UniProt Q92828) |  | -0.022 | 0.019 |  | -0.088 | 0.21 |  | 0.008 | 0.01 | 0.014 | 0.157 | 0.01 |  |  | 0.063 | 0.054 | 0.026 | 0.002 | -0.068 | 0.065 |
| CHPT1 (UniProt Q8WUD6) |  | 0.023 | -0.132 | 0.223 |  | -0.002 |  | 0.26 | 0.044 | 0.088 | 0.055 | 0.132 |  | 0.114 |  | 0.051 | 0.047 |  |  |  |
| CA1 (UniProt E5RIF9) |  |  |  | -0.052 |  |  |  |  | -0.02 |  |  |  |  | -0.413 | -0.383 |  |  |  | 0.161 | -0.004 |
| CNN1 (UniProt P51911) |  | -0.086 |  | -0.071 |  |  |  | 0.144 | 0.145 | -0.068 |  | -0.1 |  | -0.029 | 0.056 | -0.042 | -0.012 |  |  |  |
